From PubChem BioAssay AID588763 (NMMLSC, 2011)
Measured potencies and affinities stand elsewhere. Activity calls are given as the source filed them. The rule behind the calls is not given here.

The compounds below were run against Beta-2 adrenergic receptor (Homo sapiens) (UniProt P07550) (assay: beta2AR agonists driving receptor internalization, dose response, cell-based, FAP fluorogen, flow cytometry, cherry pick 1 (AID 588763)). Settings: AM2.2-beta2AR cells, 90 min; series mostly up to 33 µM.
Beta-2 adrenergic receptor (Homo sapiens), sequence (P07550 whole entry, looked up): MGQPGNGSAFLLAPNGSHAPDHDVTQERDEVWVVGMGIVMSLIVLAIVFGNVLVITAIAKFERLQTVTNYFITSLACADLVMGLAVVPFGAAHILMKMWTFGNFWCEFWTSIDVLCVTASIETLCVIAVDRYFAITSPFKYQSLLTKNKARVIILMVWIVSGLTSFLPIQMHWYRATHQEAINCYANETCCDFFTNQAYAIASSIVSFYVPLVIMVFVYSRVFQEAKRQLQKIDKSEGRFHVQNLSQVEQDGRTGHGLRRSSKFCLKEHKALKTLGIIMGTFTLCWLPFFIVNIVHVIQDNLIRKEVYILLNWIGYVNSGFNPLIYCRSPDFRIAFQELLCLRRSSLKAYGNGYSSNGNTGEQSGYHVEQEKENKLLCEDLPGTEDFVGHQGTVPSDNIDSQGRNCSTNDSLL

outcome, inactive:
COc1cccc(-c2ccc(NC(=O)C3CCCN(Cc4ccccn4)C3)cc2)c1 (stereo not drawn)
C=CCn1c(CCNC(=O)c2cccs2)nnc1SCC(=O)Nc1cccc(Cl)c1C
CC1CCCN(C(=O)C(C)Sc2nc(-c3ccccc3)cc(C(F)(F)F)n2)C1 (stereo not drawn)
N=c1n(Cc2ccc(Cl)cc2)c2ccccc2n1CC(O)COc1ccccc1 (stereo not drawn)
CCOc1cccc(CN2CCC(Oc3ccc(C(=O)N4CCCC4)cc3)CC2)c1
Cc1cnn(-c2nc(-c3ccccc3)cc(-c3ccccc3)n2)c1
Cc1ccc(-c2nc(NC(=O)c3cc(C(C)(C)C)nn3C)sc2C)cc1Cl
O=C(CN1CCOCC1)N1CCN(c2nnc(-c3ccccc3)c3ccccc23)CC1
COc1ccc(-n2nc3c(N4CCC(C(=O)NCc5cccc(C)c5)CC4)nnc(C)c3c2C)cc1
CCOc1ccc(CNC(=O)C2CCN(c3nnc(C)c4c(C)n(-c5ccc(C)cc5)nc34)CC2)cc1
Cc1ccc(NC(=O)c2cc(N3C(=O)C=CC3=O)ccc2N2CCOCC2)cc1
CCN(CC)S(=O)(=O)c1cc(C(=O)Nc2cc(Cl)ccc2N2CCN(C)CC2)ccc1Cl
COc1ccccc1CCC(=O)Nc1cccc(S(=O)(=O)N2CCCCCC2)c1
COc1ccc(-c2nc3c4ccccc4ccn3c2CN2CCOCC2)cc1OC
CCOc1cc(-c2nc3ccccn3c2NCC2CCCO2)ccc1O (stereo not drawn)
N=c1n(CC(=O)c2ccc([N+](=O)[O-])cc2)c2ccccc2n1Cc1ccc(Cl)cc1
COc1ccc(Cn2nc(-c3ccccc3)c(N3CCCCC3)cc2=O)cc1
CC1CCN(C(C(=O)Nc2ccc3c(c2)OCO3)c2ccccc2)CC1 (stereo not drawn)
CC(C)c1nc2sc3c(NCc4ccccc4)ncnc3c2c2c1COC(C)(C)C2
Cc1cc(S(=O)(=O)N2CCOCC2)ccc1OCC(=O)Nc1cccc(C(F)(F)F)c1
CSc1ccc(CCNC(=O)C2CCN(c3nnc(-n4cccc4)s3)CC2)cc1
Fc1ccc(Sc2nc(-c3ccccc3)nnc2C(F)(F)F)cc1
COCc1ccc(CN2CCCC(C(=O)Nc3ccc(-c4cccc(OC)c4)cc3)C2)o1 (stereo not drawn)
COc1ccc(S(=O)(=O)N(C)CC(=O)N2CCN(c3ccccc3)CC2)cc1
Cc1cccc(CN2CCC(Oc3ccc(C(=O)N4CCCCC4)cc3)CC2)c1
COc1ccccc1CNC(=O)CCn1c(=O)[nH]c2ccsc2c1=O
O=C(c1ccc(OC2CCN(Cc3ccccc3C(F)(F)F)CC2)cc1)N1CCCCC1
O=C(Cn1nnc(-c2ccccc2)n1)Nc1ccccc1N1CCOCC1
COc1ccc(OC)c(S(=O)(=O)N(C)CC(=O)N2CCN(c3ccc(F)cc3)CC2)c1
COC(=O)c1ccc(CN2CCC(Oc3ccc(C(=O)N4CCCCC4)cc3)CC2)cc1
COc1ccccc1-c1cc(C(F)(F)F)nc(S(=O)(=O)CCCC(=O)N2CCCCC2C)n1 (stereo not drawn)
N=c1n(CC(=O)c2ccc(Br)cc2)c2ccccc2n1Cc1ccccc1

Activation (receptor internalization), inactive:
COc1ccc(OC)c(NC(=O)c2sc3nc(C)cc(C)c3c2N)c1 0.987% [at 1.22 µM]
